CYP2C19 activ = human CYP2C19 activators, primary screen, biochemical, luminescence; AID 1025, 2008; Cytochrome P450 2C19 (Homo sapiens), P33261; 96,000 tested, under 10 active; recombinant CYP2C19, luciferin-H EGE luminescence; hits give high values; 0 = fully inhibited enzyme, 1 = untreated enzyme; activation factor at 5 µM;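 active = activation factor of at least 2 at 5 µM in the primary screen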;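 also: 0 = wells with 2.5 mM tranylcypromine and 1 = vehicle-only wells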
Target sequence (P33261 whole entry, looked up): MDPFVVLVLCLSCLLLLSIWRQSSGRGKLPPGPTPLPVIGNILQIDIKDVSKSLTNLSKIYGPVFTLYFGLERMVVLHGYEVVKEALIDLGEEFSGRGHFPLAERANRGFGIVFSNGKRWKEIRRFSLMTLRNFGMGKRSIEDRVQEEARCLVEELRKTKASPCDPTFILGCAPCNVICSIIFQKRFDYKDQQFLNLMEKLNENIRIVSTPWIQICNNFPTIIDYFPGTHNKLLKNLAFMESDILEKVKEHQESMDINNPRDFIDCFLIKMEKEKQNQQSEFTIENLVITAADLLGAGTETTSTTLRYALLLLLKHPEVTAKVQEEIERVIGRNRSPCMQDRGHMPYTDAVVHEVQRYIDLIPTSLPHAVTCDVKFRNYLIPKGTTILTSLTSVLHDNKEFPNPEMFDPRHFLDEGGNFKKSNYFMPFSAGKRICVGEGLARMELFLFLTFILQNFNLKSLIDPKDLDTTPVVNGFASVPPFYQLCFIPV
PostGolgi ctrl = growth inhibition of yeast control strain, primary screen, counter-screen for post-Golgi transport modulator project; efflux-deficient yeast background strain, growth absorbance A615, 16 h; inhibition, % at 10 µM; 5% of 98,000 active; AID 738, 2007
CYP2C19 inhib = blockers of cytochrome P450 2C19 activity – biochemical, luminescence, ADME assay, primary screen. CYP2C19 Supersomes, luciferin-H EGE luminescence, 30 min. 21% of 96,000 active. AID 778, 2007. inhibition, % at 5 µM. P33261;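 active = CYP2C19 inhibition above a set limit at 5 µM in the primary screen, cut at about 50% in these data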;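 also: plate controls were negative control wells for no effect and 2.5 mM tranylcypromine positive control for full effect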
CYP2C9 inhib = blockers of cytochrome P450 2C9 activity – biochemical, luminescence, ADME assay, primary screen | P11712 | CYP2C9 Supersomes, luciferin-H conversion | inhibition, % at 5 µM | 20% of 96,000 active | AID 777, 2007;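 active = blocking of liver enzyme CYP2C9 beyond about 50% at 5 µM, limit read from the data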
CYP2C9 activ = human CYP2C9 activators, primary screen, biochemical, luminescence; Cytochrome P450 2C9 (Homo sapiens), P11712; recombinant CYP2C9, luciferin-H conversion; hits give high values; factor 1 = untreated enzyme, 0 = blocked; activation factor at 5 µM; 1.4% of 96,000 active;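 active = activation factor of 2 or more for CYP2C9 at a 5 µM dose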;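 also: 0 = sulfaphenazole-blocked wells and 1 = vehicle-only wells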
PostGolgi yeast = phenotypic screen on post-Golgi transport, primary screen; post-Golgi transport phenotypic cell assay; inhibition, % at 10 µM; 0.9% of 98,000 active; AID 739, 2007;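 also: yeast cells grown in 1536-well plates; yeast grown about 18 h at 30C before absorbance read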
Active calls of the source: *. Hits are enriched below; roughly 32% of the tested compounds scored in any of these assays. Rule as the data show it, unless noted: active = inhibition above about 30%; inactive = the rest.

Screening Cc1ccc2nc(C)cc(OCC(=O)O)c2c1 returned CYP2C19 activ 1.1, PostGolgi ctrl 2.8, CYP2C19 inhib -11.5, CYP2C9 inhib -6.6, CYP2C9 activ 1.1 and PostGolgi yeast 44.2*.
C1CSC2(N1)C1CC3CC2CC(C1)C31NCCS1 (stereo not given) was read as CYP2C19 activ 0.8, PostGolgi ctrl 1.7, CYP2C19 inhib 15.5, CYP2C9 inhib 5.1, CYP2C9 activ 0.9 and PostGolgi yeast -3.5.
For Nc1nc(SCCN2C(=O)c3ccccc3C2=O)n[nH]1 the results were CYP2C19 activ 1.1, PostGolgi ctrl 21.0, CYP2C19 inhib -12.0, CYP2C9 inhib 6.1, CYP2C9 activ 0.9 and PostGolgi yeast -5.0.
CCCn1c(/N=C/c2ccc3c(c2)OCO3)nc2ccccc21 was read as CYP2C19 activ 1, PostGolgi ctrl 5.3, CYP2C19 inhib 4.5, CYP2C9 inhib 0.1, CYP2C9 activ 1 and PostGolgi yeast -4.5.
Screening CCCC(=O)n1nc(-c2ccc(OC)cc2)nc1N returned CYP2C19 activ 0.5, PostGolgi ctrl 3.2, CYP2C19 inhib 53.3*, CYP2C9 inhib -1.1, CYP2C9 activ 1 and PostGolgi yeast 5.7.
Screening COC(=O)C1=C(C)NC(=O)NC1c1cccc(OC)c1OCc1ccccc1 (stereo not given) returned CYP2C19 activ 0.8, PostGolgi ctrl 14.6, CYP2C19 inhib 19.4, CYP2C9 inhib 76.7*, CYP2C9 activ 0.2 and PostGolgi yeast 5.8.
For CCOc1ccc(NS(=O)(=O)c2cc(Cl)ccc2OC)cc1 the results were CYP2C19 activ 0.6, PostGolgi ctrl 4.6, CYP2C19 inhib 43.0, CYP2C9 inhib 91.4*, CYP2C9 activ 0.1 and PostGolgi yeast 1.6.
For CCN(C)c1ccc(/C=N\n2nnnc2N)cc1 the results were CYP2C19 activ 0.7, PostGolgi ctrl 2.0, CYP2C19 inhib 31.4, CYP2C9 inhib -25.9, CYP2C9 activ 1.3 and PostGolgi yeast 4.7.
`Cc1ccc(S(=O)(=O)N(C)CCCC(=O)n2nc(C)cc2C)cc1` gave CYP2C19 activ 0.1, PostGolgi ctrl 12.2, CYP2C19 inhib 88.8*, CYP2C9 inhib -89.3, CYP2C9 activ 1.9 and PostGolgi yeast 2.7.
C=CCNC(=O)C1CCN(S(=O)(=O)c2ccc(Br)cc2)CC1 was read as CYP2C19 activ 0.5, PostGolgi ctrl 3.0, CYP2C19 inhib 51.1*, CYP2C9 inhib -52.0, CYP2C9 activ 1.5 and PostGolgi yeast 4.5.
`O=C(N/C=N/O)C1=NOC(CNc2ncc(C(F)(F)F)cc2Cl)C1` (stereo not given) gave CYP2C19 activ 0.2, PostGolgi ctrl 4.4, CYP2C19 inhib 77.3*, CYP2C9 inhib 5.2, CYP2C9 activ 0.9 and PostGolgi yeast 0.6.
COc1ccc(C(c2nnnn2C2CCCC2)N2CCC(C)CC2)cc1 (stereo not given) was read as CYP2C19 activ 0.2, PostGolgi ctrl 16.1, CYP2C19 inhib 82.0*, CYP2C9 inhib 69.1*, CYP2C9 activ 0.3 and PostGolgi yeast -0.2.
Screening O=C(NCC(=O)N(c1ccccc1)C(C(=O)NCC1CCCO1)c1ccccc1)c1ccco1 (stereo not given) returned CYP2C19 activ 0.9, PostGolgi ctrl 9.3, CYP2C19 inhib 13.7, CYP2C9 inhib -18.3, CYP2C9 activ 1.2 and PostGolgi yeast -1.3.
For Cc1ccc(-c2nc(C3CCN(S(=O)(=O)c4ccc(C(F)(F)F)cc4)CC3)no2)cc1 the results were CYP2C19 activ 0.9, PostGolgi ctrl -7.8, CYP2C19 inhib 6.6, CYP2C9 inhib 43.2, CYP2C9 activ 0.6 and PostGolgi yeast 6.5.
For O=[N+]([O-])c1ccc(C2CCCC/C2=N\OCc2cccc(F)c2)c([N+](=O)[O-])c1 (stereo not given) the results were CYP2C19 activ 0.7, PostGolgi ctrl 9.7, CYP2C19 inhib 32.5, CYP2C9 inhib 29.9, CYP2C9 activ 0.7 and PostGolgi yeast 0.8.
Screening COc1ccccc1NC(=O)Cn1nc(C(F)(F)F)c2c1CCCC2 returned CYP2C19 activ 0.5, PostGolgi ctrl 13.1, CYP2C19 inhib 47.3, CYP2C9 inhib -2.3, CYP2C9 activ 1 and PostGolgi yeast -16.6.

Assay outcomes as filed in PubChem BioAssay.
